Compounds with a hit are over-represented: about 5.4% of the library has one in this group of screens.
HSF1 activator: increases HSF-1 driven luciferase reporter signal. NIH3T3-HGL HSF-1 luciferase reporter, MG132, 8 h; 100% = twice DMSO control signal. activation, % at 9 µM. 1.7% of 300,000 active. AID 504408;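 active = mean replicate activation of at least 50% with a set share of replicates each reaching 50%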;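 note: 0% = median of the neutral control wells and 100% = twice that signal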
NR0B1 inh: inhibits human nuclear receptor DAX1. P51843. HEK293 Gal4-DAX1 luciferase reporter, luminescence. inhibition, % at 6.75 µM. 0.99% of 340,000 active. AID 504766;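 active = inhibition above the mean over all tested compounds plus 3 SD, cut at about 4.2% in these data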;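 note: 0% = DAX1-transfected cells with DMSO and 100% = empty-vector control cells with DMSO; inhibition shows as a rise in luminescence from relieved DAX1 repression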
GAA850 FXN act: increases GAA850 frataxin promoter reporter activity. activation, % at 6 µM. HEK293 lucGAA850 FXN promoter luciferase reporter, 24 h; percent of 10 µM SAHA response. AID 540364. 0.56% of 360,000 active;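 active = activation above the average of all compounds screened plus 3 SD, cutoff fixed separately per campaign, cut at about 7.5% in these data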;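 note: 0% = DMSO wells and 100% = 10 µM SAHA wells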
AHR act: human AHR activation | P35869 | AHR-responsive luciferase reporter cells, luminescence | activation, % at 5 µM | 2.5% of 320,000 active; in the data active = activation above about 47%;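 note: 0% = vehicle wells and 100% = reference agonist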
HSF1 inh: HSF1 inhibition. NIH3T3-HGL HSE-luciferase, MG132-induced, luminescence 8 h; stronger effect = lower value. activity change, negative = inhibition, % at 7.5 µM (by protocol). 0.77% of 300,000 active;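 active = more than half of replicate wells show activity change below -50%, luminescence cut by over half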;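 note: luciferase reports HSF-1 transcriptional activity via heat shock element; 0% = median of DMSO wells and -100% = zero luminescence signal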
AHR act cf: human AHR activation, confirmation. 87% of 2,300 active. shares compounds with AHR act. activation, % at 9 µM. human cells, AHR-responsive luciferase reporter, luminescence; in the data active = activation above about 49%;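 note: HepG2 hepatoma cells carrying a DRE-driven firefly luciferase reporter; 0% = vehicle wells and 100% = reference agonist wells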
PXR counter: activates human PXR in AHR activator counter-screen; cell-based PXR reporter, luciferase luminescence; shares compounds with AHR act; activation, % at 11.6 µM; AID 434939; 88% of 2,300 active; in the data active = activation above about 11%;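 note: human hepatoma DPX-2 cells expressing full-length human PXR; 0% = DMSO and 100% = reference agonist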
Target sequence (O75469 whole entry, looked up): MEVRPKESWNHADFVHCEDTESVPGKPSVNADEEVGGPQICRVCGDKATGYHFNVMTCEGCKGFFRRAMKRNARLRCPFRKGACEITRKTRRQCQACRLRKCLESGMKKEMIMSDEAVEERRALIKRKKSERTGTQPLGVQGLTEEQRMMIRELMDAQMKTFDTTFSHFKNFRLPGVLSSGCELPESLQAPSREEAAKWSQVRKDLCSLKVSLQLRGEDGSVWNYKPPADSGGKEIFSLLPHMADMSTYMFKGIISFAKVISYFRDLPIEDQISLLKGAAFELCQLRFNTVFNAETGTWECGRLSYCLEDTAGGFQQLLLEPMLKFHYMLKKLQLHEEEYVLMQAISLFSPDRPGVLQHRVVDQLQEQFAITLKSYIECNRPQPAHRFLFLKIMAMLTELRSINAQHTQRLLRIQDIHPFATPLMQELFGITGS
An asterisk follows results filed as active; . = not tested or not shown.

SMILES	HSF1 activator	NR0B1 inh	GAA850 FXN act	AHR act	HSF1 inh	AHR act cf	PXR counter
Cc1ccc2nc(-c3ccc(-c4cccc(Cl)c4)cc3)c(NCc3ccccc3)n2c1	-38	1	1	86*	-19	37	28*
CC(C(=O)NC1CCCCCC1)c1ccc([N+](=O)[O-])cc1 (stereo unspecified)	3	0	2	-3	-6	.	.
COc1cc2ccccc2cc1C(=O)Nc1ccc(C)cc1	39	5.9*	2	83*	21	92*	.
CNC(=O)C1=C(C)Nc2nc3ccccc3n2C1c1cccc(OC)c1 (stereo unspecified)	5	1	-2	3	2	.	.
Nc1c(C(=O)c2ccccc2)oc2ccccc12	-14	0	5	112*	5	140*	24*
O=C(NNC(=O)c1nc2ccccc2[nH]1)OCc1ccccc1	.	0	0	6	.	.	.
CC(=O)Nc1ccc(NC(=O)COC(=O)C2CCCCC2)cc1	.	0	-2	-1	.	.	.
Cc1c(C(=O)Nc2nnc(C3CC3)s2)oc2c(Cl)cccc12	-6	1	3	31	-3	.	.
O=C(Nc1ccc(Cl)c(Cl)c1)c1ccccc1	.	3	5	102*	.	122*	12*
C=CCNC(=S)Nc1c(N)n(C)c(=O)n(C)c1=O	-10	0	-2	2	-5	.	.
COc1ccc(Cl)cc1/C=C/c1ccc2cccc(O)c2n1	-3	0	2	66*	-14	.	.
O=C(C1CC(=O)N(c2ccc(F)cc2)C1)N1CCCCCC1 (stereo unspecified)	-17	3	1	0	0	.	.
CC1CC(C)CN(C(=S)Nc2ccc(OC(F)F)cc2)C1 (stereo unspecified)	1	0	3	83*	2	64*	118*
COc1ccc(NC(=S)N(CCc2c(C)[nH]c3ccc(C)cc23)Cc2ccco2)cc1	14	-1	-1	100*	11	84*	111*
COc1ccc(C2Nc3ccccc3C(=O)N2Cc2ccccc2)cc1CN1CCOCC1 (stereo unspecified)	38	0	-2	-1	26	.	.
COc1ccc(/C=N/Nc2cc(C)nc3ccccc23)cc1	-4	0	0	120*	3	50*	.
COc1ccc(OCC(=O)NCCNC(=O)c2cccnc2)cc1	2	-1	1	0	3	.	.
c1ccc(-c2c3ccccc3nc3[nH]c4ccccc4c23)cc1	-4	1	2	103*	-3	68*	32*
NS(=O)(=O)c1ccc(N/N=C/c2ccc(O)cc2O)c([N+](=O)[O-])c1	12	0	1	-4	7	.	.
CC1CCC2(CC1)NC(=O)N(NC(=O)c1cccc(N(C)C)c1)C2=O (stereo unspecified)	.	1	1	1	.	.	.
Nc1cc(-c2ccc(Br)cc2)[nH]n1	3	0	0	84*	-5	132*	11*
CC(NC(=O)CN(c1cccc(C(F)(F)F)c1)S(C)(=O)=O)c1ccccc1 (stereo unspecified)	16	-1	0	-2	2	.	.
CC(=O)NCCNc1nc2c(-c3ccccc3)nnn2c2ccccc12	-5	1	5	88*	-1	113*	19*
Cc1ccc2nc(Nc3nc(C)cc(C(F)(F)F)n3)nc(C)c2c1	-8	2	3	98*	-3	95*	131*
CCCC1=[N+](CC(=O)c2ccc(C)cc2)CCn2cccc21	4	0	1	82*	1	112*	22*
COc1ccccc1-c1sc2cc3c(cc2c1C#Cc1ccccn1)OCO3	.	0	1	104*	.	116*	176*
Cc1nc2c(sc3nc(N4CCOCC4)c4c(c32)CC(C)(C)OC4)c(-c2ccc(Cl)cc2)c1C(=O)O	-54	-1	0	-4	-45	.	.
Oc1ccc2ccc3[nH]cnc3c2c1	6	0	3	80*	-7	37	22*
Cc1onc(-c2ccc(Cl)cc2Cl)c1C(=O)/C=C/N(C)C	25	1	0	-2	2	.	.
